SMARCA2 act: SMARCA2 function activation, primary screen; AID 652017; MG213 cells, MMTV-luciferase reporter, dexamethasone, overnight; activation, % at 9.1 µM; actives 1% (n = 370,000); in the data active = activation above about 7.8%;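 also: 0% = vehicle wells and 100% = reference activator wells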
dFosB act: activators of mouse delta FosB homodimer; activation, % at 25 µM; AID 493131; actives 0.99% (n = 340,000); purified delta FosB, TAMRA-CDK5 oligo fluorescence polarization; percent of positive-control signal above neutral wells; P13346;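 active = mean activation above about 17%, with every replicate also reaching it, limit read from the data, passing the limit was not always enough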
Rtt109 HAT inh: C. albicans Rtt109 histone acetyltransferase inhibition; inhibition, % at 34.9 µM; Q5AAJ8; purified Rtt109/Vps75, ThioGlo CoA-SH fluorescence, 4 h; AID 540336; actives 0.16% (n = 330,000);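 active = inhibition of at least 50% in every replicate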
Target sequence (Q5AAJ8 whole entry, looked up): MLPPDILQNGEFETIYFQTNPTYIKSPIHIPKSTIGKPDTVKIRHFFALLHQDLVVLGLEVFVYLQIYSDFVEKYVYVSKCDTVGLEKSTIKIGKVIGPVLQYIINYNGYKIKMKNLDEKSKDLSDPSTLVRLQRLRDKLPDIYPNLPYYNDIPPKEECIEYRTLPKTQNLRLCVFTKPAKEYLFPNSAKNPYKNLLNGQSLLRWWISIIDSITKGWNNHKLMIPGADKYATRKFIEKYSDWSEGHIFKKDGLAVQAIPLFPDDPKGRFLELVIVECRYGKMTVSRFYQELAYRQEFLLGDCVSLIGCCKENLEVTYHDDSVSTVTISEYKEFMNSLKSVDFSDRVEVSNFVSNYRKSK
CDK5 inh: inhibitors of human CDK5/p35 kinase; Recombinant CDK5/p35, ADP-Glo luminescence, 60 min; inhibition, % at 10 µM; actives 0.01% (n = 330,000);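 active = highest replicate inhibition of at least 50% and at least 75% of replicates reaching 50%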;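 also: plate controls were DMSO neutral control for no effect and GW8510 at 10 µM for full effect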
Dyrk1A ADPGlo: Dyrk1A (rat) kinase inhibition; inhibition, % at 12.5 µM; Q63470; AID 504441; ADP-Glo luminescence, NFATc1 peptide; actives 0.43% (n = 310,000); in the data active = inhibition above about 50%;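 also: plate controls were vehicle with enzyme for no effect and no enzyme for full effect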
esBAF inh: SWI/SNF esBAF complex inhibition. mouse ES cells, Bmi1-luciferase knock-in reporter, 24 h; 100% = twice the neutral-well signal. actives 2% (n = 350,000). AID 602393. reporter increase, % at 12.5 µM; in the data active = activation above about 40%;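 also: 0% = median of the plate's neutral control wells and 100% = double that signal; a rise in the Bmi1 reporter signal indicates esBAF inhibition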
Active calls of the source: *. Rows were chosen to be rich in hits. Some 3.2% of all compounds tested hit in one or more screens of this group.

Screening O=C(C[C@H]1CC[C@@H]2[C@H](COC[C@@H](O)CN2S(=O)(=O)c2ccc(F)cc2)O1)NCC1CC1 returned esBAF inh 1.
`Cc1ccccc1N1C(S)=C(C#N)C(=O)NC1c1cccs1` (centres undefined) gave SMARCA2 act -3, dFosB act -4, Rtt109 HAT inh active, CDK5 inh 2, Dyrk1A ADPGlo 8 and esBAF inh 1.
`CC(=O)N(C)C[C@H]1Oc2cc(C3=CCCC3)ccc2S(=O)(=O)N([C@@H](C)CO)C[C@H]1C` gave esBAF inh 1.
`O=C(c1ccco1)n1nc(-c2ccco2)nc1SCc1ccccc1` gave SMARCA2 act 1, dFosB act 3, Rtt109 HAT inh -5, CDK5 inh -2, Dyrk1A ADPGlo 2 and esBAF inh 45*.
For CC1CCCN(C(=O)COC(=O)Cc2c(F)cccc2Cl)C1 (centres undefined) the results were SMARCA2 act 2, dFosB act -2, Rtt109 HAT inh 0, CDK5 inh -2, Dyrk1A ADPGlo -1 and esBAF inh 45*.
Screening CC(C)C1N=C(c2ccc3c(c2)OCO3)CC(c2ccccc2O)N1 (centres undefined) returned SMARCA2 act 5, dFosB act 2, Rtt109 HAT inh -5, CDK5 inh -2, Dyrk1A ADPGlo 0 and esBAF inh 47*.
For O=C(CS(=O)(=O)c1cn(Cc2ccc(Cl)cc2)c2ccccc12)N1CCCC1 the results were SMARCA2 act -2, dFosB act 3, Rtt109 HAT inh 1, CDK5 inh -3, Dyrk1A ADPGlo -3 and esBAF inh 8.
For c1cc2cc(-c3c(-c4ccc5c(c4)OCO5)noc3-c3ccsc3)ccc2[nH]1 the results were SMARCA2 act 4, dFosB act -3, Rtt109 HAT inh -1, CDK5 inh 1, Dyrk1A ADPGlo -12 and esBAF inh 55*.
Screening Nc1ccccc1SC1CC(=O)N(c2ccc3c(c2)OCCO3)C1=O (centres undefined) returned SMARCA2 act 3, dFosB act 15, Rtt109 HAT inh -3, CDK5 inh 2 and Dyrk1A ADPGlo -5.
Screening CCNC(=O)[C@@H]1[C@@H](CO)[C@@H]2Cn3c(ccc(C4=CCCCC4)c3=O)[C@H]1N2Cc1cocn1 returned esBAF inh 3.
For CSc1ccc(/C=N/Nc2cccc(C(=O)O)c2)cc1 the results were dFosB act -14, Rtt109 HAT inh -4 and CDK5 inh -2.
COC(=O)c1ccc(OS(=O)(=O)N(C)C)cc1 was read as SMARCA2 act 7, dFosB act -1, Rtt109 HAT inh 1, CDK5 inh -6, Dyrk1A ADPGlo 0 and esBAF inh 49*.
CCc1nnc(NC(=O)C23CC4CC(CC(C4)C2)C3)s1 was read as SMARCA2 act 3, dFosB act 2, Rtt109 HAT inh 6, CDK5 inh 2, Dyrk1A ADPGlo 11 and esBAF inh 56*.
Screening COc1cccc(CNC(=O)C[C@H]2C=C[C@H](NC(=O)C3CCC3)[C@@H](CO)O2)c1 returned esBAF inh -1.
Screening CC(C)NC(=O)Nc1cccc2c1O[C@@H](CN(C)Cc1ccc(-c3ccccc3)cc1)[C@@H](C)CN([C@H](C)CO)C2=O returned esBAF inh 0.
For Cc1nnc(SC2CC(=O)N(c3ccccc3)C2=O)s1 (centres undefined) the results were SMARCA2 act -1, dFosB act 8, Rtt109 HAT inh 100*, CDK5 inh 0, Dyrk1A ADPGlo 3 and esBAF inh -11.
`CCc1cccc(C)c1NC(=O)COC(=O)Cn1c(C)csc1=O` gave SMARCA2 act 0, dFosB act -2, Rtt109 HAT inh 35, CDK5 inh -1 and Dyrk1A ADPGlo 10.
`CCCCOC(=O)c1ccc(NC(C)=O)cc1` gave SMARCA2 act 3, dFosB act -4, Rtt109 HAT inh -6, CDK5 inh 0, Dyrk1A ADPGlo -6 and esBAF inh 20.
For COc1cc(C=O)ccc1OCc1ccc(Cl)nc1 the results were SMARCA2 act -1, dFosB act -12, Rtt109 HAT inh 3, CDK5 inh 0 and esBAF inh 63*.
`CC(=O)Nc1ccc(S(=O)(=O)NCCSCc2ccco2)cc1` gave SMARCA2 act 1, dFosB act -1, Rtt109 HAT inh -7, CDK5 inh 2, Dyrk1A ADPGlo -1 and esBAF inh -1.
For COc1ccc(S(=O)(=O)Nc2ccc3c(c2)C(=O)N([C@H](C)CO)C[C@@H](C)[C@@H](CN(C)Cc2ccc4c(c2)OCO4)O3)cc1 the results were esBAF inh 2.
For CC1CCc2c(sc(N)c2C(N)=O)C1 (centres undefined) the results were SMARCA2 act -1, dFosB act -15, Rtt109 HAT inh 50*, CDK5 inh 0, Dyrk1A ADPGlo 16 and esBAF inh 3.
CN(c1ccc(C(=O)Nc2ccc3c(c2)OCO3)cc1)S(C)(=O)=O was read as SMARCA2 act -2, dFosB act -6, Rtt109 HAT inh 51*, CDK5 inh 1, Dyrk1A ADPGlo 1 and esBAF inh 25.
Screening O=C(O)c1cc(NN=C2CCN(Cc3ccccc3)CC2)ccc1Cl returned SMARCA2 act 4, dFosB act -6, Rtt109 HAT inh 1, CDK5 inh 1, Dyrk1A ADPGlo -11 and esBAF inh 51*.
Cc1cccc(NC(=O)c2ccc(S(=O)(=O)N(C)C)cc2)n1 was read as SMARCA2 act 3, dFosB act -1, Rtt109 HAT inh 8, CDK5 inh 0, Dyrk1A ADPGlo 6 and esBAF inh 49*.
N/C(=N\OC(=O)Cc1cccs1)c1ccc(Cl)cc1 was read as SMARCA2 act 4, dFosB act -1, Rtt109 HAT inh 1, CDK5 inh -1 and esBAF inh 81*.
Screening CCOC(=O)c1cc(=O)n2c(nc3ccccc32)[nH]1 returned SMARCA2 act 2, dFosB act -9, Rtt109 HAT inh -2, CDK5 inh 0, Dyrk1A ADPGlo 5 and esBAF inh 55*.
C[C@@H]1CN([C@H](C)CO)C(=O)c2cc(NC(=O)Cc3cn(C)c4ccccc34)ccc2O[C@H]1CN(C)C(=O)Nc1ccc(C(F)(F)F)cc1 was read as esBAF inh -3.
Cc1onc(-c2ccccc2)c1C(=O)NC(=S)NNC(=O)c1ccncc1 was read as SMARCA2 act -2, dFosB act -10, Rtt109 HAT inh 0, CDK5 inh -3 and Dyrk1A ADPGlo 1.
For CCC(=O)Nc1cc(C(=O)OCC(=O)c2ccccc2Cl)ccc1C the results were SMARCA2 act 0, dFosB act -4, Rtt109 HAT inh -4, CDK5 inh 0, Dyrk1A ADPGlo -6 and esBAF inh 64*.
For COc1ccc(NC(=O)c2cc(-c3ccccc3O)n[nH]2)cc1Cl the results were SMARCA2 act 7, dFosB act 25*, Rtt109 HAT inh -6, CDK5 inh 1, Dyrk1A ADPGlo -1 and esBAF inh 33.

Bioassay records as filed in PubChem BioAssay.
